Settings in all cases: concentration: 10 µM; 24 h
Assay [1] deals with HCC1569. The assay is described as follows: cell number relative to DMSO (% of DMSO); higher = more cells (less growth inhibition / toxicity). Summed up: (§1)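 After 24 h at 37 °C with compounds at 10 µM, in triplicate, HCC1569 and TDF cells were fixed with 3.7% formaldehyde. Immunostaining used a rabbit anti-H1.0 antibody and an AlexaFluor 647 secondary, with DAPI, and six fields per well were imaged at ×10. H1.0 nuclear intensity or cell number is presented as percent of the plate control, from the median of replicates, with HCC1569 values smoothed for positional effects.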

The subject of assay [2] is TDF. The description is as above. Summed up: as §1
Assay [3] relates to TDF. The assay is described as follows: H1.0 immunofluorescence intensity relative to DMSO (% of DMSO); higher = stronger H1.0 induction, active = 120 or more. Summed up: as §1
Assay [4] concerns HCC1569. The assay is described as follows: H1.0 immunofluorescence intensity relative to DMSO (% of DMSO); higher = stronger H1.0 induction, active = 140 or more. Summed up:
as §1

This is an account of results in the supplement of paper PMC7156485.

Where “and” joins values, the source holds several entries; their conditions need not be identical. Equal entries are not always repeated. ± gives the standard deviation of the averaged measurements.
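For H1.0 immunofluorescence intensity relative to DMSO in this document: TDF is a line of transformed human dermal fibroblasts of mesenchymal origin.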
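For cell number relative to DMSO in this document: TDF denotes transformed human dermal fibroblasts of mesenchymal origin.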

As for `CC12C=CC(=O)C=C1CCC1C3CC(O)C(O)(C(=O)CO)C3(C)CC(O)C12F` (stereo not given) [Triamcinolone], the results for the cell number in assay [1] and in assay [2] were 97.5 ± 4.1 and 105 ± 9.9, respectively. The H1.0 immunofluorescence intensity in assay [3] was 86.8 (inactive); in assay [4] it was 117 (inactive).

As to `CCC(NC(C)C)C(O)c1ccc(O)c2[nH]c(=O)ccc12.Cl` (stereo not given) [Procaterol.HCl], the cell number is 101 in assay [1] and 105 in assay [2]. The H1.0 immunofluorescence intensity was 83.2 (inactive) in assay [3] and 112 (inactive) in assay [4].

In the case of `CS(=O)(=O)c1ccc(C(O)C(COC(=O)CN)NC(=O)C(Cl)Cl)cc1` (stereo not given) [Thiamphenicol glycinate], the cell number in assay [1] is 105; in assay [2], 96.1. Moreover, the values for the H1.0 immunofluorescence intensity in assay [3] and in assay [4] were 98.4 (inactive) and 106 (inactive), respectively.

Take `NC(=O)c1ccc2[nH]ccc2c1`: the cell number in assay [1] is 108; in assay [2] it was 97.1. Further, the values for the H1.0 immunofluorescence intensity in assay [3] and in assay [4] were 101 (inactive) and 94.2 (inactive), respectively.

Take `CCOC(=O)C1=C(C)NC(=S)NC1c1cccc(O)c1` (stereo not given) [Monastrol]: the cell number came out at 99.8 in assay [1] and 112 in assay [2]. Further, the H1.0 immunofluorescence intensity in assay [3] was 100 (inactive); in assay [4], 97.1 (inactive).

Turning to `COc1ccc(CC[C@H]2CCC[C@@H](CCc3ccc(OC)cc3)N2C[C@@H](O)CO)cc1.Cl`, the cell number in assay [1] was determined as 101; in assay [2] it was 103. In addition, the H1.0 immunofluorescence intensity in assay [3] was 93.3 (inactive); in assay [4], 92.7 (inactive).

As for `CNC(=O)c1ccccc1Sc1ccc2c(C=Cc3ccccn3)n[nH]c2c1` [Axitinib], the cell number in assay [1] was 67.8; in assay [2], 46.4. Further, the figures for the H1.0 immunofluorescence intensity in assay [3] and in assay [4] were 99.1 (inactive) and 134 (inactive), respectively.

Regarding `NNCCc1ccccc1.O=S(=O)(O)O` [Phenelzine sulfate], the cell number amounted to 103 in assay [1] and 102 in assay [2]. Besides, the H1.0 immunofluorescence intensity in assay [3] was 95.3 (inactive); in assay [4] it was 74.3 (inactive).

Regarding `Oc1ccc(Cn2cc[nH]c2=S)cc1` [1-(4-Hydroxybenzyl)imidazole-2-thiol], the results for the cell number in assay [1] and in assay [2] were 102 and 101, respectively. Moreover, the H1.0 immunofluorescence intensity in assay [3] is 95.7 (inactive); in assay [4], 96.1 (inactive).

With `CCCCCC=CCC=CCC=CCC1OC1CCCC(=O)O` (stereo not given) [5,6-Epoxyeicosatrienoic acid], the cell number in assay [1] came to 101; in assay [2], 108. Besides, the H1.0 immunofluorescence intensity was 89.4 (inactive) in assay [3] and 103 (inactive) in assay [4].

As for `Nc1ncnc2c1ncn2C1OC(CO)C(O)C1O` (stereo not given) [Adenosine], the cell number in assay [1] was 107; in assay [2], 109. The H1.0 immunofluorescence intensity was 92.7 (inactive) in assay [3] and 93.6 (inactive) in assay [4].

On to `O=c1[nH]nc(Sc2ncc([N+](=O)[O-])s2)n1-c1ccc2c(c1)OCCO2`, for which the cell number in assay [1] was 58.3 and 32.2; in assay [2], 90.9 and 81.2. Moreover, the H1.0 immunofluorescence intensity is 103 (inactive) and 102 (inactive) in assay [3]; 137 (inactive) and 134 (inactive) in assay [4].

As to `O=Nc1ccc2oc(=O)ccc2c1` [6-Nitroso-1,2-benzopyrone], the cell number in assay [1] was 100; in assay [2], 103. In addition, the H1.0 immunofluorescence intensity in assay [3] is 92.2 (inactive); in assay [4], 101 (inactive).

`CC1C(=O)CCC2C1(C)CCC1C2(C)CCC2(C)C3CC(C)(C)CCC3(C)CCC12C` (stereo not given) [Friedelin]: the cell number is 99.5 in assay [1] and 102 in assay [2]. The H1.0 immunofluorescence intensity in assay [3] was 96.1 (inactive); in assay [4], 87.8 (inactive).

On to `CC(OC1OCCN(Cc2nc(=O)[nH][nH]2)C1c1ccc(F)cc1)c1cc(C(F)(F)F)cc(C(F)(F)F)c1` (stereo not given) [Aprepitant], for which the cell number in assay [1] stood at 101; in assay [2], 96.8. The H1.0 immunofluorescence intensity in assay [3] is 99.3 (inactive); in assay [4], 107 (inactive).

Consider `CC12CC3CC(C)(C1)CC(N)(C3)C2.Cl` [Memantine hydrochloride], for which the cell number in assay [1] was determined as 106; in assay [2], 96. Besides, the H1.0 immunofluorescence intensity was 101 (inactive) in assay [3] and 98.3 (inactive) in assay [4].

As to `CCC(C(=O)C(C)C(O)C(C)CCc1ccc(C)c(O)c1C(=O)[O-])C1OC(CC)(C2CCC(O)(CC)C(C)O2)CC1C.[Na+]` (stereo not given) [Lasalocid A], the cell number came to 79.3 in assay [1] and 88.5 in assay [2]. Moreover, the H1.0 immunofluorescence intensity in assay [3] was 105 (inactive); in assay [4] it was 94.6 (inactive).

In the case of `CC(CCc1ccccc1)NCC(O)c1ccc(O)c(C(N)=O)c1.Cl` (stereo not given) [Labetalol hydrochloride], the cell number in assay [1] amounted to 101; in assay [2], 106. Moreover, the figures for the H1.0 immunofluorescence intensity in assay [3] and in assay [4] were 83.5 (inactive) and 99.3 (inactive), respectively.

`COc1cc2ccccc2cc1C(=O)OC(C)C(=O)NCc1ccc(F)cc1` (stereo not given) [IP3K Inhibitor]: the cell number in assay [1] came out at 102; in assay [2] it was 107. For the same compound, the H1.0 immunofluorescence intensity was 98.7 (inactive) in assay [3] and 115 (inactive) in assay [4].

As to `CC12CCC3c4ccc(O)cc4CCC3C1CCC2=O` (stereo not given) [Estrone], the cell number in assay [1] was 102 ± 4.7; in assay [2], 99.9 ± 9.3. In addition, the H1.0 immunofluorescence intensity in assay [3] is 96.7 (inactive); in assay [4], 101 (inactive).

On to `CC(C)(S)[C@H](N)C(=O)O` [L-Penicillamine], for which the cell number was found to be 100 in assay [1] and 102 in assay [2]. Moreover, the H1.0 immunofluorescence intensity in assay [3] was 98.5 (inactive); in assay [4], 90.8 (inactive).

Consider `C[N+]1(C)C2CC(OC(=O)C(O)(c3cccs3)c3cccs3)CC1C1OC12.[Br-]` (stereo not given) [Tiotropium Bromide], for which the cell number in assay [1] came to 105; in assay [2], 97.1. In addition, the H1.0 immunofluorescence intensity in assay [3] is 95.7 (inactive); in assay [4] it was 114 (inactive).

With `COC(=O)Nc1nc2ccc(C(=O)c3cccs3)cc2[nH]1` [Nocodazole], the cell number in assay [1] was found to be 59.5; in assay [2] it was 10.9. For the same compound, the H1.0 immunofluorescence intensity was 157 (active) in assay [3] and 136 (inactive) in assay [4].

For `Clc1ccc(C(Cn2ccnc2)OCc2ccsc2Cl)c(Cl)c1` (stereo not given) [Tioconazole], the cell number in assay [1] came to 102; in assay [2], 94.9. In addition, the H1.0 immunofluorescence intensity was 103 (inactive) in assay [3] and 113 (inactive) in assay [4].

For the compound `Cl.Cl.OCCN1CCN(CCC=C2c3ccccc3Sc3ccc(C(F)(F)F)cc32)CC1` [cis-(Z)-Flupenthixol dihydrochloride], the cell number in assay [1] is 86.1; in assay [2], 102. The H1.0 immunofluorescence intensity was 102 (inactive) in assay [3] and 125 (inactive) in assay [4].
